Out of some 310,000 compounds screened, about 14,000 (4.5%) showed an effect of 50% or more. Effects have a minus sign here. The full list was thinned out, with strong results kept by preference.
Biological target: human ether-à-go-go-related gene (hERG) potassium channel (human, UniProt Q12809)
Assay: primary screen, population patch clamp on CHO cells stably expressing hERG; higher = less effect of the substance
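Also: peak tail current of the secondary pulse compared with the same well before compound.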

Chain of human ether-à-go-go-related gene (hERG) potassium channel (Q12809 whole entry, looked up): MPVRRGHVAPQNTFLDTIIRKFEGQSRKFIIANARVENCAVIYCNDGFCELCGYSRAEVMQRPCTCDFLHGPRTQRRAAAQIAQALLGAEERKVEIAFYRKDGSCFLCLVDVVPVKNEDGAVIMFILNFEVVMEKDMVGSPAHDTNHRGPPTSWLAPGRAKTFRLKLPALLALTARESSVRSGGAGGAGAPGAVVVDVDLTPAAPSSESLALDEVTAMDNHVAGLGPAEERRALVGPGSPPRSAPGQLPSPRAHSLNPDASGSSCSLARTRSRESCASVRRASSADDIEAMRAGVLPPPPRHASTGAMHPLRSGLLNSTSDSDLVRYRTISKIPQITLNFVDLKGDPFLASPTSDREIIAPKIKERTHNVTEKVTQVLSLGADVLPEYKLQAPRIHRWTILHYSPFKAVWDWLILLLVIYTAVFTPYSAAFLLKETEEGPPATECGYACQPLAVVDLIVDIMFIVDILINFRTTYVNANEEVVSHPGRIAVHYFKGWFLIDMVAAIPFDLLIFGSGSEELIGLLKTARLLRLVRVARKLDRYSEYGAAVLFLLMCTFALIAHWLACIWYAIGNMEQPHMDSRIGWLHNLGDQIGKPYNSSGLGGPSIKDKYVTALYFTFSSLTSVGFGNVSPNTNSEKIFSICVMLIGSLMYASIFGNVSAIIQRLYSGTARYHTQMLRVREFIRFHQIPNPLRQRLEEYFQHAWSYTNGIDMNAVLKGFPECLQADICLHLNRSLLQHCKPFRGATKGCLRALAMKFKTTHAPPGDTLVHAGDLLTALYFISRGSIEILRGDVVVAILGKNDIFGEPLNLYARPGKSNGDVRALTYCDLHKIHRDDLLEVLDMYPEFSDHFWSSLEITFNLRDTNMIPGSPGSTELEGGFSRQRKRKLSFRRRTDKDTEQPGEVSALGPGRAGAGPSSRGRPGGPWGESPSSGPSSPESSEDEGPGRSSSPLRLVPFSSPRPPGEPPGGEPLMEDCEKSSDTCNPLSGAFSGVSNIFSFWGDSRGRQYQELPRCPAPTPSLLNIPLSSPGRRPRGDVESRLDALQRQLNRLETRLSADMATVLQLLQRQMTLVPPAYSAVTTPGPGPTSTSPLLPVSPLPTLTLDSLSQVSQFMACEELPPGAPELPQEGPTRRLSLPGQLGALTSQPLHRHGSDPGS

| Compound | hERG current change (%, negative = inhibition) at 10uM [%] |
| --- | --- |
| Cc1cc(C)nc(NC(=O)Cc2ccc([N+](=O)[O-])cc2)c1 | -67.9 |
| O=C(NCC1CCN(c2ccc(S(=O)(=O)N3CCOCC3)cc2)CC1)c1cccc(Cl)c1 | -12.4 |
| C=CCOc1ccc(/C=C/C(=O)OCC(=O)N(C)CC(=O)Nc2ccc(F)cc2)cc1 | 7.74 |
| Cn1c(SCC(=O)N/N=C/c2cc([N+](=O)[O-])ccc2O)nnc1-c1ccccc1 | 10.5 |
| Cc1ccc(C(=O)N2CCN(c3ccc(Cl)cc3)CC2)cc1 | -61.1 |
| CSc1ccccc1NC(=O)CN(C)CC(=O)Nc1ccc(Cl)cc1[N+](=O)[O-] | -31.6 |
| O=C(NCC(c1ccco1)N1CCc2ccccc2C1)c1cccc([N+](=O)[O-])c1 (stereo not drawn) | -67.2 |
| O=C(Nc1ccccc1N1CCN(c2ccccc2)CC1)c1cccc(F)c1 | -8.05 |
| Cc1ccc(F)cc1NC(=O)CN1C(=O)NC2(CCCc3ccccc32)C1=O (stereo not drawn) | -1.5 |
| Cc1ccc(S(=O)(=O)N2c3ccccc3OCC2C(C)(C)C)cc1 (stereo not drawn) | 4.08 |
| CN(C)CCCNC(=S)Nc1ccc(Oc2ccccc2)cc1 | -3.24 |
| O=c1c2ccccc2nc2c3ccccc3c(NCc3ccccn3)nn12 | -13.5 |
| COc1nccnc1NS(=O)(=O)c1ccc(NCc2ccccc2O)cc1 | 7.4 |
| Cc1cccc2[nH]c(CN(C)Cc3nc(CC4CC4)no3)nc12 | -11.8 |
| CC(=O)Oc1ccc(C(=O)Nc2ccccc2C(=O)Nc2cccc(C(=O)O)c2)cc1 | 13 |
| COc1ccc(C2=NN(C(=O)CSc3nc(=O)n4cccc(C)c4n3)C(c3ccc(C)cc3)C2)cc1 (stereo not drawn) | 4.53 |
| O=C(Nc1nc(-c2ccc(F)cc2)cs1)C1CCCO1 (stereo not drawn) | -6.67 |
| COC(=O)/C(=C\Nc1ccc(Cl)cc1Cl)NC(=O)c1ccccc1 | -4.83 |
| COc1ccc(-n2nc(C(=O)NCC(=O)NCCN(C)C)c3ccccc3c2=O)cc1 | 10.7 |
| COC(=O)c1ccc(C(=O)OC)c(NC(=S)N2CCN(c3ccccc3)CC2)c1 | -19.1 |
| CCn1cc(CN2CCC(C(=O)Nc3cccc(-c4cccc(Cl)c4)c3)CC2)cn1 | -67.9 |
| Cc1ccc(C(=O)N/C(=C\c2sccc2C)C(=O)NCCCN2CCOCC2)cc1 | -17.7 |
| O=C(O)c1ccc(N2C(=O)CC(N3CCN(c4ccc(Cl)cc4)CC3)C2=O)cc1 (stereo not drawn) | 6.79 |
| Cc1nc2ccc([N+](=O)[O-])cc2[nH]1 | 7.21 |

| Compound | hERG current change (%, negative = inhibition) at 10uM [%] |
| --- | --- |
| COc1cccc(CN2CC(C(=O)N3CCN(c4ccc(Cl)cc4)CC3)CCC2=O)c1 (stereo not drawn) | -70.9 |
| O=C(Cn1ncc2c([nH]c3ccccc32)c1=O)Nc1cccnc1 | 10.3 |
| CCOc1ccc(C(=O)Nc2ccccc2N2CCCC2)cc1 | -22.8 |
| O=C(CN1C(=O)C2C3C=CC(C4CC34)C2C1=O)Nc1cccc2ncccc12 (stereo not drawn) | 0.881 |
| COc1ccc([C@@H]2Sc3cc(OC)ccc3N(CCN(C(C)C)C(C)C)C(=O)[C@H]2OC(C)=O)cc1.Cl | -75 |
| CCOC(=O)CSc1ncc(-c2cccc(Cl)c2)cn1 | -17.4 |
| O=C(Nc1cccc(S(=O)(=O)N2CCCC2)c1)c1cccc(S(=O)(=O)N2CCOCC2)c1 | -15.5 |
| O=C(NCc1ccco1)C1CCN(C(=O)c2cc3sccc3n2Cc2ccc(F)cc2)CC1 | -68.5 |
| COc1ccc(-c2nn(-c3ccccc3)cc2CNC(C)Cn2cncn2)c(F)c1 (stereo not drawn) | -13 |
| Cn1c(=O)c2c(nc(SCc3ccc(F)cc3)n2C)n(C)c1=O | 1.9 |
| COc1ccc(CC2(CO)CCN(CC3=CC[C@H]4C[C@@H]3C4(C)C)CC2)cc1 | -58.7 |
| CCOc1ccccc1C1C(C#N)=C(N)Oc2cc(N)ccc21 (stereo not drawn) | -5.58 |
| O=C(/C=C/c1ccco1)Nc1cccc2cccnc12 | -1.87 |
| COc1ccc(N2CC(C(=O)Nc3nc4ccc(F)cc4s3)CC2=O)c(OC)c1 (stereo not drawn) | -56.3 |
| COCCn1nnnc1C(c1ccccc1OC)N1CCN(c2ccccc2)CC1.Cl (stereo not drawn) | -4.6 |
| O=C(CSc1nnc(COc2ccccc2)o1)c1ccccc1 | 1.95 |
| O=C1N/C(=N\N=C\c2ccco2)SC1Cc1ccc(F)cc1 (stereo not drawn) | 14 |
| Br.C=CCn1c(=N)n(CC(=O)c2ccc(Cl)cc2)c2ccccc21 | -36.1 |
| Cn1c(=O)c2c(nc(CN3CCc4ccccc4C3)n2Cc2ccc(Cl)cc2)n(C)c1=O | 0.125 |
| CO/N=C/c1cccn1-c1nccc(OC)c1C#N | 19.1 |
| CCOC(=O)c1ccc(OCCOc2ccccc2C)cc1 | 24 |
| COC(=O)CC1C(=O)NCCN1C(=O)CSc1nc2cc(Cl)ccc2o1 (stereo not drawn) | 13.5 |
| COc1ccc(NC(=O)NCCN2CCc3ccccc3C2)cc1 | -34.6 |
| O=C(/C=C/c1cccc([N+](=O)[O-])c1)NCCSCc1ccco1 | -29.5 |

From article PMC4336329 (PLoS ONE, 2015)
